Data reported in ChEMBL document CHEMBL4513216, “Probing the Open Global Health Chemical Diversity Library for Multistage-Active Starting Points for Next-Generation Antimalarials” (ACS Infect Dis, 2020).
Among all 68,000 compounds or so, about 2,700 (4%) showed an effect of 50% or more. For the sample, strong results were picked, then their nearest neighbours and some compounds at random.

What follows are compounds tested on Plasmodium berghei (assay: Screen against P. berghei liver stage (PbLuc), transformed with Luciferase, at 2uM). Conditions: tested at 2 uM.
Type: functional, HepG2
Compound CN(CCc1ccccn1)c1cc(N2CCCCC2)ncn1 has an INHIBITION of 26.74%. For Cc1ccc(-c2noc(C3CCN3C(=O)c3cc[nH]n3)n2)s1 (stereo not given), the INHIBITION was -24.35%. In the case of CCCc1nnc(N2CC[C@](C)(O)[C@H](C)C2)s1, the INHIBITION is reported as 40.28%. Work on Cc1cc(CN2CCc3nc(-c4ccncc4)nc(O)c3CC2)c(C)s1 yielded an INHIBITION of 17.72%. With CN(CCC(O)c1ccccc1)c1cc(N2CCOCC2)ncn1 (stereo not given) the INHIBITION was -3.38%. With CCN(CC)c1nc2sc(C(=O)NCC(=O)OC)cc2s1 the INHIBITION was 5.1%. With Fc1ccc(N2CCOC3(COCCN(c4ncccn4)C3)C2)cc1 (stereo not given) the INHIBITION was 26.31%. For Cn1nnc2c(N3CC(C(=O)NCc4cccs4)C3)ncnc21, the INHIBITION was 41.71%. Cc1cccc(C)c1OC1CN(C(=O)C2CCCN(C(=O)N(C)C)C2)C1 (stereo not given) was tested, and the INHIBITION was 10.04%. With COc1cccc(OC2CN(C(=O)C3CCCN(C(=O)N(C)C)C3)C2)c1 (stereo not given) the INHIBITION was 52.6%. With Cc1cccc(C)c1OC1CN(C(=O)C2CCN(C(=O)N(C)C)CC2)C1 the INHIBITION was 24.23%. For Cc1cccc(CN2CCc3[nH]nc(C(=O)N4CCNC(=O)C4)c3C2)n1, the INHIBITION was 25.04%. CCc1ccc(CN2CCc3[nH]nc(C(=O)N4CCNC(=O)C4)c3C2)o1 was tested, and the INHIBITION was -15.83%. Compound Cc1ccc(CN2CCc3[nH]nc(C(=O)N4CCNC(=O)C4)c3C2)s1 has an INHIBITION of 57.85%. With CC(C)Cn1cncc1Cn1cccc(C(F)(F)F)c1=O the INHIBITION was 1.22%. CNC(=O)C1CCN(C(=O)CCn2cccn2)CC1 was tested, and the INHIBITION was -84.03%. COc1ccc(CCN2CCCC(CN(C)Cc3ccc(C)o3)C2)cc1 (stereo not given) gave an INHIBITION of 54.59%. O=C(Cc1ccccc1F)N1CCN(C(=O)c2ccoc2)CC1 gave an INHIBITION of -24.79%. For CC1Cc2cc(-c3cncn3CC(=O)NC(C)(C)C)ccc2N1C (stereo not given), the INHIBITION was 37.4%. For COCC(=O)N1CC(C(=O)NCC2CC2)C2(CCOCC2)C1 (stereo not given), the INHIBITION was -13.16%. For COCc1cnc2n1CCN(C(=O)C1=CCCCC1)C2C (stereo not given), the INHIBITION was 11.55%. In the case of CS(=O)(=O)CCN1CCCC1c1noc(C2CC2)n1 (stereo not given), the INHIBITION is reported as 21.83%. CSCCC(=O)NCc1cc2n(n1)CCCN(C1CCCCC1)C2 gave an INHIBITION of -12.95%. Work on OCC1(O)CCN(c2ncccc2C(F)(F)F)CC1 yielded an INHIBITION of 65.3%. With Cn1cnnc1C1CCN(C(=O)CCCOc2ccccc2)CC1 the INHIBITION was 23.31%. CCc1nc(C2CCCN2CCn2cncn2)no1 (stereo not given) showed an INHIBITION of 58.49%. CC(C)NC(=O)C1CN(C(=O)c2ccccc2)CC12CCOCC2 (stereo not given) gave an INHIBITION of 34.48%. Cc1ccc(C(=O)N2CCN(Cc3ccsc3)CC2)n1C gave an INHIBITION of 43.52%. For Cc1noc(C)c1CN1CCn2c(COC(C)C)nnc2C1, the INHIBITION was 40.71%. Work on COc1ccccc1[C@@H]1CN(Cc2cnn(C)c2C)C[C@H]1C(=O)O yielded an INHIBITION of 0.12%. For COc1ccc(N2CCN(CC[C@H](O)c3ccccc3)CC2=O)cc1, the INHIBITION was 17.28%. CCn1nc(C)c2nc(C)nc(NCCc3ccc(C)cc3)c21 showed an INHIBITION of 9.79%. In the case of c1nc2n(n1)CC(NCc1nc(-c3ccsc3)no1)CC2 (stereo not given), the INHIBITION is reported as -14.3%. In the case of CCN(CC)CC1CN(Cc2ccc(C)s2)Cc2nccn2C1 (stereo not given), the INHIBITION is reported as -0.18%. COCCNC(=O)N1CCN(C(C)C(=O)NC(C)C)CC1 (stereo not given) was tested, and the INHIBITION was 21.22%. In the case of CC(C)Cn1cc(C(=O)NC2CCS(=O)(=O)C2)c2ccccc2c1=O (stereo not given), the INHIBITION is reported as -70.1%. Cn1cc(C(=O)N2C[C@H]3CC(Oc4ccccc4)C[C@H]3C2)cn1 (stereo not given in full) gave an INHIBITION of -36.58%. Cc1nc(Nc2nccs2)cc(C2CCCN2)n1 (stereo not given) gave an INHIBITION of -26.8%. Work on CN(C)C(=O)CCC(=O)N1CCC2(CC1)COC2 yielded an INHIBITION of 15.02%. CC(=O)N1CCC2(CC1)CN(C)C(=O)C[C@H]2C(F)(F)F was tested, and the INHIBITION was 64.92%. Compound OC[C@H]1CN(Cc2c(Cl)cncc2Cl)C[C@H]1CN1CCCC1 has an INHIBITION of 72.91%. With COc1ccc2cc(C(=O)N3CCCC(n4ccnc4C)C3)[nH]c2c1 (stereo not given) the INHIBITION was -47.33%. Compound CC(C)(C)NC(=O)c1cccc(CN2CCS(=O)(=O)CC2)c1 has an INHIBITION of 12.32%. O=C(c1cocn1)N1CCC2(CC1)CC(OCC1CC1)CO2 (stereo not given) showed an INHIBITION of 1.33%. Work on CCCN(CCO)C(=O)C1CCC(=O)N(CCc2ccc(Cl)cc2)C1 (stereo not given) yielded an INHIBITION of -16.93%. COc1cccc(CN2CCOC(c3cnccn3)C2)c1F (stereo not given) gave an INHIBITION of 4.47%. For CN(Cc1c(F)cccc1Cl)C(=O)c1cnn(CCN2CCCCC2)c1, the INHIBITION was 60.04%. With O=C(COCCOc1ccccc1)NC1CCN(c2ccccn2)CC1 the INHIBITION was 21.79%. CCN(Cc1nnsc1Cl)C(C)c1ccc(C#N)cc1 (stereo not given) showed an INHIBITION of 56.49%. With O=C(NCCO)c1cc(-c2ccc3c(c2)CCO3)n[nH]1 the INHIBITION was 51.31%. With CN(CCc1ccccc1)C(=O)c1cc(CN2CCC(O)CC2)on1 the INHIBITION was -10.41%. Compound CC(C)N1CCOC(c2ccnc(N(C)C)n2)C1 (stereo not given) has an INHIBITION of -2.41%. For CC(C)c1nc(C2CCCN2c2ccnc(C3CCCC3)n2)no1 (stereo not given), the INHIBITION was 14.92%. O=C(O)c1c(-c2ccncc2)ncc2c1CCN(C1CCOC1)C2 (stereo not given) gave an INHIBITION of -80.9%. CCc1nc(C2CCCN2C(=O)c2ccc(N3CCCC3)nn2)no1 (stereo not given) gave an INHIBITION of 63.46%. With CCn1cc(-c2cc(-c3ccn(C)c3)nc(N)c2C#N)cc1C#N the INHIBITION was 17.19%. For Cc1ccc(-n2cc3[nH]c(=O)[nH]n3c2=O)cc1, the INHIBITION was -15.37%. For Cc1ccc(-n2ccnc2)c(C(=O)NCCCN(C)C)c1, the INHIBITION was 20.21%. Cc1nc(CNC(=O)NC(C)c2ccc3c(c2)OCCCO3)cs1 (stereo not given) showed an INHIBITION of -10.62%. CCc1nc(C2CCCN2Cc2nnc(C3CCC3)o2)no1 (stereo not given) showed an INHIBITION of 16.26%. CC(C)(C)c1ccc2c(c1)CCN2C(=O)c1ccc(=O)[nH]n1 gave an INHIBITION of -6.69%. In the case of Cc1ccc(-c2noc(CN3CCC(N4CCNC4=O)CC3)n2)cc1, the INHIBITION is reported as 9.17%. In the case of Nc1ncccc1CN1C[C@@H](C(=O)O)[C@H](c2cccc(F)c2)C1, the INHIBITION is reported as 1.22%. Compound Cn1nccc1CCNC(=O)[C@H]1CNC[C@H](C(=O)N2CCCC2)C1 has an INHIBITION of 27.73%. For CCc1nc2n(n1)CC(Nc1ccnc(-c3ccccc3)n1)CC2 (stereo not given), the INHIBITION was -1.33%. In the case of O=C1CCCN1Cc1nnn2c1CN(c1ncccn1)CCC2, the INHIBITION is reported as 1.48%. For CN1CCN(C(=O)N2CCCC2)Cc2cccnc21, the INHIBITION was 52.3%. With CC(C)CC(NC(=O)c1ccc[nH]1)C(=O)N1CCC(CO)CC1 (stereo not given) the INHIBITION was 20.3%. In the case of CCC1CN(C(=O)c2cc(CN(C)CCc3ccccc3)on2)CCO1 (stereo not given), the INHIBITION is reported as -11.41%. CC1CN(C(=O)NCCCn2cncn2)CCO1 (stereo not given) gave an INHIBITION of -7.02%. Work on O=C1CC2(CCN(S(=O)(=O)C3CC3)C2)CN1c1cncnc1 (stereo not given) yielded an INHIBITION of 34.34%. COc1cc(N2C[C@@H]3COC[C@]3(COCc3ccccn3)C2)ncn1 gave an INHIBITION of -14.27%. CN(C)c1nccc(C2CN(c3ccccc3)CCO2)n1 (stereo not given) was tested, and the INHIBITION was -39.97%. For COc1ccccc1CCN1CCCC(CN(C)Cc2ccc(C)o2)C1 (stereo not given), the INHIBITION was -4.64%. With Cc1cc(C)n(C2CCCN(C(=O)c3ccc(N(C)C)nc3)C2)n1 (stereo not given) the INHIBITION was -35.65%. COCC1CC2(CCN(S(=O)(=O)C3CC3)CC2)CN1c1ncccn1 (stereo not given) showed an INHIBITION of 15.39%. For O=C(C1CC1)N1CCC2(CC1)OCCO2, the INHIBITION was 56.99%. Work on COc1ccc(OC2CCN(C(=O)CCc3n[nH]c(N)n3)CC2)cc1 yielded an INHIBITION of -88.55%. In the case of CCc1nc(C2CCCN(C(=O)c3ccc(OC)cc3)C2)no1 (stereo not given), the INHIBITION is reported as 48.43%. COc1ccc(CN2CCC=C(C(C)NC(C)=O)C2)cc1 (stereo not given) showed an INHIBITION of 60.13%. For O[C@@H]1CC(CNCC2CC2)(COc2cccnc2)C[C@@H]1O (stereo not given in full), the INHIBITION was 39.62%. Cc1cc(NC(=O)CN2CCCCC2Cn2nc(C)nc2C)on1 (stereo not given) gave an INHIBITION of 27.5%. CN(C)C[C@@H]1C[C@@H]2CN(C(=O)c3ccoc3)CC[C@@H]2N1CC1CC1 showed an INHIBITION of -72.76%. With CC(C)Oc1cccc(CNC(=O)N2CCC(N3CC=CC3)C2)c1 (stereo not given) the INHIBITION was -21.25%. For CN(C)CCNc1cc(-c2ncccc2Cl)c2cc[nH]c2n1, the INHIBITION was 10.22%. For COCCOCC(=O)NC1CCN(c2ccccn2)CC1, the INHIBITION was -1.01%. In the case of NC(=O)c1nc(COc2ccc3c(c2)OCO3)no1, the INHIBITION is reported as 54.49%. Work on COc1ccc(Cl)cc1-n1cnc(CCNC(C)=O)c1 yielded an INHIBITION of 26.74%. For CN(C)c1cc(CNC(=O)c2ccccc2Cl)ccn1, the INHIBITION was 17.19%. Cn1nc(C(C)(C)C)cc1NC(=O)Cn1ccnc1 showed an INHIBITION of -24.02%. Cc1cc(=O)[nH]c(=O)n1-c1cccc(Cl)c1Cl was tested, and the INHIBITION was -12.39%. For Cc1nc(N2CCCC2)nc2c1CCN(C(=O)CC1CCCC1)CC2, the INHIBITION was 1.33%. For Cn1cc(N2CCN(c3ccc(C#N)c(Cl)c3)CC2=O)cn1, the INHIBITION was 52.3%. For O[C@@H]1CC(CNCC2CCCC2)(COc2cccnc2)C[C@@H]1O (stereo not given in full), the INHIBITION was 42.64%. In the case of COC(=O)c1ccc(Cl)c(NS(=O)(=O)c2cn(C)cn2)c1, the INHIBITION is reported as -9.88%. In the case of O=C(O)c1ccccc1-n1cnc(CN2CCCc3ccccc32)c1, the INHIBITION is reported as 37.36%. Cc1nc(N2CCC(CN3CCCC3)CC2)c2cnn(C)c2n1 gave an INHIBITION of 7.08%. O=C(Cn1cccnc1=O)NCCc1ccc2c(c1)OCCO2 was tested, and the INHIBITION was 0.9%. For O=C(NCc1nnc2ccccn12)N1CCOC(c2ccsc2)C1 (stereo not given), the INHIBITION was 63.39%. Work on CC1c2ncc(COc3cccnc3)n2CCN1C(=O)C1=CCCCC1 (stereo not given) yielded an INHIBITION of 52.36%. With CS(=O)(=O)NC(=O)c1ccn(-c2ccccc2Cl)n1 the INHIBITION was -61.69%. CC(=O)N1CCN(C(=O)Cc2cnc(-c3c(Cl)cccc3Cl)s2)CC1 showed an INHIBITION of 25.61%. Cc1ccsc1C(=O)N1CC(C(=O)NCC2CC2)C2(CCOCC2)C1 (stereo not given) showed an INHIBITION of 2.41%. CCN(CC)c1ncc2c(c1C(=O)O)CCN(C1CCOC1)C2 (stereo not given) gave an INHIBITION of 24.51%. Compound Cc1cnccc1N1CCN(C(=O)C2CC3(CCNCC3)CN2)CC1 (stereo not given) has an INHIBITION of -28.32%.
